Among all 39,000 compounds or so, about 3,300 (8.5%) were called active. This excerpt belongs to a sample that is enriched for actives.
tested on: HepG2; experiment: cytotoxicity call (relative viability < 0.9); details: 10 µM

Structure (SMILES) | cytotoxicity call
C[C@@H]1CN([C@@H](C)CO)C(=O)c2cccc(NS(=O)(=O)c3ccc(F)cc3)c2O[C@@H]1CN(C)S(=O)(=O)c1cccs1 | inactive
C[C@@H]1CCCCO[C@H](CN(C)C(=O)Nc2ccc(C(F)(F)F)cc2)[C@H](C)CN([C@@H](C)CO)C(=O)c2cc(NS(=O)(=O)c3ccccc3)ccc2O1 | active
C[C@@H]1CN([C@H](C)CO)C(=O)c2cccc(NC(=O)C3CCOCC3)c2O[C@H]1CN(C)Cc1ccc(C(=O)O)cc1 | inactive
C[C@@H]1COCCS(=O)(=O)N1C | inactive
C[C@H]1CCCN(C(=O)CCNS(=O)(=O)c2ccc3c(c2)c(=O)n(C)c(=O)n3C)C1 | active
C[C@@H]1CCCCO[C@@H](CN(C)Cc2ccc(C(=O)O)cc2)[C@H](C)CN([C@H](C)CO)C(=O)c2cc(NC(=O)c3ccccc3)ccc2O1 | inactive
O=C(O)[C@H]1Cc2ccccc2CN1 | inactive
Nc1nc(Cl)nc2c1ncn2[C@H]1C[C@@H](O)[C@@H](CO)O1 | inactive
COc1ccc(NC(=O)N(C)C[C@@H]2Oc3ccc(NS(C)(=O)=O)cc3CC(=O)N([C@@H](C)CO)C[C@@H]2C)cc1 | inactive
C[C@H](CO)N1C[C@H](C)[C@@H](CN(C)C(=O)Nc2ccc3c(c2)OCO3)OCCCC[C@H](C)Oc2ccc(NC(=O)CCC(F)(F)F)cc2C1=O | inactive
C[C@@H]1CCCCO[C@@H](CN(C)Cc2ccc(Cl)c(Cl)c2)[C@H](C)CN([C@@H](C)CO)C(=O)c2cc(NC(=O)Nc3ccc(C(F)(F)F)cc3)ccc2O1 | active
CC(N)(Cc1cccc(O)c1)C(=O)O (configuration not stated) | inactive
C[C@@H]1CCCCO[C@H](CN(C)C(=O)Nc2ccc(C(F)(F)F)cc2)[C@@H](C)CN([C@H](C)CO)C(=O)c2cc(NC(=O)CCC(F)(F)F)ccc2O1 | inactive
CCn1cc(C(=O)O)c(=O)c2cc(F)c(N3CCNC(C)C3)c(F)c21.Cl (configuration not stated) | inactive
C[C@@H]1CN([C@H](C)CO)C(=O)c2cc(NS(=O)(=O)c3ccc(Cl)cc3)ccc2O[C@H]1CN(C)Cc1ccc(C(F)(F)F)cc1 | inactive
C[C@@H]1CN([C@H](C)CO)C(=O)Cc2cc(NS(=O)(=O)c3cn(C)cn3)ccc2O[C@@H]1CN(C)CC1CCCCC1 | inactive
O=C(O)C1(c2ccccc2)CCCC1 | inactive
Cc1noc(C)c1NC(=O)N(C)C[C@@H]1Oc2ccc(NC(=O)NC(C)C)cc2CC(=O)N([C@@H](C)CO)C[C@@H]1C | inactive
C[C@H](CO)N1C[C@H](C)[C@@H](CN(C)Cc2ccc3c(c2)OCCN3C)OCc2ccccc2-c2c(n(C)c3ccccc23)C1=O | inactive
C[C@H]1CN([C@@H](C)CO)C(=O)Cc2cc(NS(=O)(=O)c3ccc(F)cc3)ccc2O[C@H]1CN(C)Cc1ccc(Oc2ccccc2)cc1 | active
C[C@@H]1CCCCO[C@H](CN(C)Cc2ccc(C(F)(F)F)cc2)[C@@H](C)CN([C@H](C)CO)C(=O)c2cc(NC(=O)Nc3ccc(F)cc3)ccc2O1 | inactive
C[C@@H]1CN([C@H](C)CO)C(=O)Cc2cc(NS(C)(=O)=O)ccc2O[C@@H]1CN(C)S(=O)(=O)c1cn(C)cn1 | inactive
Cc1cc(=O)nc2[nH][nH]c(=S)n12 | inactive

Structure (SMILES) | cytotoxicity call
C[C@@H]1CN([C@H](C)CO)C(=O)CCCn2cc(nn2)CO[C@@H]1CN(C)C(=O)Nc1cccc(Oc2ccccn2)c1 | inactive
C[C@@H]1CCCCO[C@@H](CN(C)Cc2ccc(C(F)(F)F)cc2)[C@@H](C)CN([C@@H](C)CO)C(=O)c2cc(NC(=O)CCCN(C)C)ccc2O1 | inactive
CN(C)CC(=O)N[C@@H]1CC[C@H](CCNC(=O)C2CC2)O[C@H]1CO | inactive
CC(C)NC(=O)Nc1ccc2c(c1)C(=O)N([C@@H](C)CO)C[C@@H](C)[C@@H](CN(C)C(=O)Nc1ccccc1)OCCCC[C@H](C)O2 | inactive
Cc1ccc(S(=O)(=O)Nc2ccc3c(c2)C(=O)N([C@@H](C)CO)C[C@@H](C)[C@@H](CN(C)CC2CCCCC2)OCCCC[C@H](C)O3)cc1 | inactive
C[C@@H]1CCCCO[C@@H](CN(C)Cc2ccc(C(F)(F)F)cc2)[C@H](C)CN([C@H](C)CO)C(=O)c2cc(NC(=O)CCC(F)(F)F)ccc2O1 | inactive
COc1ccc(CN(C)C[C@H]2OCCCC[C@@H](C)Oc3ccc(NC(=O)NC4CCCCC4)cc3C(=O)N([C@H](C)CO)C[C@H]2C)cc1 | active
O=C1c2c(O)cccc2Cc2cccc(O)c21 | inactive
CC(C)N1CCN(c2ccc(OCC3COC(Cn4cncn4)(c4ccc(Cl)cc4Cl)O3)cc2)CC1 (configuration not stated) | inactive
CC(C)NC(=O)Nc1cccc2c1O[C@H](CN(C)Cc1ccc(-c3ccccc3)cc1)[C@@H](C)CN([C@@H](C)CO)C2=O | active
COc1ccc2c(c1)OCC(Cc1ccc(O)c(OC)c1)C2=O (configuration not stated) | inactive
CC(C)NC(=O)N(C)C[C@@H]1Oc2ccc(NC(=O)NC3CCCCC3)cc2C(=O)N([C@@H](C)CO)C[C@H]1C | inactive
NNC(=O)CN1CCCc2ccccc21 | inactive
Cc1ccc(S(=O)(=O)N(C)C[C@@H]2Oc3ccc(NS(=O)(=O)c4cccs4)cc3CC(=O)N([C@H](C)CO)C[C@@H]2C)cc1 | inactive
C[C@@H]1CN([C@@H](C)CO)C(=O)c2cc(NC(=O)Nc3ccc(F)cc3)ccc2O[C@@H]1CN(C)Cc1ccc(Cl)c(Cl)c1 | active
C[C@@H]1CN([C@@H](C)CO)C(=O)c2cc(NC(=O)Cn3cnnn3)ccc2O[C@@H]1CN(C)C(=O)Nc1ccccc1 | inactive
C[C@H](CO)N1C[C@H](C)[C@@H](CN(C)S(=O)(=O)c2ccc(F)cc2)Oc2c(NC(=O)c3cnccn3)cccc2C1=O | inactive
C[C@H]1CN([C@@H](C)CO)C(=O)c2cccc(NS(C)(=O)=O)c2O[C@@H]1CN(C)C(=O)Nc1ccc(F)cc1 | inactive
Cc1noc(C)c1NC(=O)Nc1ccc2c(c1)CC(=O)N([C@@H](C)CO)C[C@H](C)[C@H](CN(C)C(=O)Nc1cccc3ccccc13)O2 | inactive
C[C@H](CO)N1C[C@H](C)[C@H](CN(C)Cc2ccc(Oc3ccccc3)cc2)Oc2ccc(NC(=O)CCC(F)(F)F)cc2CC1=O | active
C[C@H](CO)N1C[C@H](C)[C@@H](CN(C)S(=O)(=O)c2ccc(F)cc2)Oc2ccc(NC(=O)Cc3ccccc3)cc2CC1=O | inactive
CCSC(=O)NC1CCCCC1 | inactive
C[C@H](CO)N1C[C@H](C)[C@@H](CN(C)C(=O)Nc2ccc(F)cc2)OCc2ccccc2-c2c(n(C)c3ccccc23)C1=O | inactive

Structure (SMILES) | cytotoxicity call
C[C@@H]1CCCCO[C@@H](CN(C)CC2CC2)[C@H](C)CN([C@@H](C)CO)C(=O)c2cc(NC(=O)Nc3ccccc3)ccc2O1 | inactive
C[C@@H]1CN([C@@H](C)CO)C(=O)c2cccc(NC(=O)Nc3cccc4ccccc34)c2O[C@H]1CN(C)C(=O)Nc1ccccc1 | active
COc1ccc(S(=O)(=O)Nc2ccc3c(c2)C(=O)N([C@H](C)CO)C[C@H](C)[C@@H](CN(C)S(=O)(=O)c2ccc(Cl)cc2)OCCCC[C@H](C)O3)cc1 | inactive
CC(C)NC(=O)N(C)C[C@@H]1Oc2c(NC(=O)C3CCCCC3)cccc2C(=O)N([C@@H](C)CO)C[C@@H]1C | active
COc1ccc(NC(=O)N(C)C[C@H]2Oc3c(NS(=O)(=O)c4c(C)noc4C)cccc3C(=O)N([C@@H](C)CO)C[C@H]2C)cc1 | inactive
O=C(C[C@H]1C=C[C@H](NC(=O)c2ccc3c(c2)OCO3)[C@H](CO)O1)NCc1ccc(Oc2ccccc2)cc1 | inactive
C[C@@H]1CCCCO[C@H](CN(C)Cc2ccc(C(F)(F)F)cc2)[C@@H](C)CN([C@@H](C)CO)C(=O)c2cc(NC(=O)CCC(F)(F)F)ccc2O1 | inactive
C[C@H]1CN([C@@H](C)CO)C(=O)c2cc(NS(=O)(=O)c3cn(C)cn3)ccc2O[C@@H]1CN(C)S(C)(=O)=O | inactive
CCCC[C@@H](C#N)c1ccccn1 | inactive
C[C@@H]1CN([C@H](C)CO)C(=O)c2ccccc2-c2ccccc2CO[C@H]1CN(C)C(=O)Nc1cccc(Cl)c1Cl | inactive
Cc1noc(C)c1S(=O)(=O)Nc1ccc2c(c1)CC(=O)N([C@@H](C)CO)C[C@H](C)[C@@H](CN(C)C(=O)Nc1ccccc1)O2 | inactive
C[C@H]1CCCCO[C@H](CN(C)C(=O)C2CCCCC2)[C@@H](C)CN([C@@H](C)CO)C(=O)c2cc(NC(=O)Nc3ccccc3)ccc2O1 | inactive
CO[C@@H]1CN(C)C(=O)c2cc(NC(=O)Nc3ccccc3F)ccc2OC[C@H](C)N(CCC(F)(F)F)C[C@@H]1C | inactive
Cc1cc2nc3ccc(N(C)C)cc3[s+]c2cc1N.[Cl-] | active
C[C@@H]1CN([C@H](C)CO)C(=O)Cc2cc(NC(=O)c3ccncc3)ccc2O[C@@H]1CN(C)C(=O)Nc1ccc2c(c1)OCO2 | inactive
COc1ccc(S(=O)(=O)Nc2ccc3c(c2)C(=O)N([C@@H](C)CO)C[C@@H](C)[C@H](CN(C)C(=O)Nc2ccccc2)OCCCC[C@@H](C)O3)cc1 | inactive
C[C@H](CO)N1C[C@H](C)[C@H](CN(C)S(=O)(=O)c2cn(C)cn2)Oc2ccc(NC(=O)C3CCCCC3)cc2C1=O | inactive
C[C@H](CO)N1C[C@H](C)[C@H](CN(C)Cc2ccc(-c3ccccc3)cc2)Oc2c(NS(=O)(=O)c3ccc(Cl)cc3)cccc2C1=O | inactive
Cc1ccc(S(=O)(=O)N(C)C[C@H]2OCCCC[C@H](C)Oc3ccc(NC(=O)C4CCCCC4)cc3C(=O)N([C@@H](C)CO)C[C@H]2C)cc1 | inactive
C[C@@H]1CN([C@@H](C)CO)C(=O)c2cc(NC(=O)Nc3cccc4ccccc34)ccc2O[C@@H](C)CCCCO[C@@H]1CN(C)S(=O)(=O)c1ccc(Cl)cc1 | inactive
Cc1noc(C)c1S(=O)(=O)Nc1ccc2c(c1)C(=O)N([C@@H](C)CO)C[C@@H](C)[C@@H](CN(C)Cc1ccccc1)OCCCC[C@H](C)O2 | inactive
C[C@H](C(=O)O)N1CCCCC1 | inactive

From the antibiotic and cytotoxicity screens of Wong et al. (2023)
